Measured values taken from PubChem BioAssay.

What follows are molecules tested on XIP peptide (Xip251-270) binding (assay: small-molecule binders of XIP peptide, primary screen, biochemical, small-molecule microarray, fluorescence 635/667 nm, 0.1 µg/mL protein (AID 1182)). Conditions: fluorescent protein binding, 635 nm, higher = more signal, called active from +8 up or from −8 down.

Composite z-score, inactive:
Cn1c2c(c3ccccc31)C(=O)C1NC2C=CC1(C)C(=O)OCc1ccccc1 (configuration not stated) -0.605
CO[C@H]1O[C@H](CO)[C@@H](OC(=O)Nc2ccccc2-c2ccccc2)[C@H](OC(=O)Nc2ccccc2-c2ccccc2)[C@H]1OC(=O)Nc1ccccc1-c1ccccc1 0.0163
O=c1cccc(-c2cccc3ccccc23)o1 -0.738
O=C(NCC(O)CO)[C@@]1(Cc2ccccc2)COC(c2ccc(OCCCO)cc2)=N1 (some centres not stated) -0.0623
O=C1O[C@H](c2ccccc2)[C@H](c2ccccc2)N2[C@H]1[C@@H](C(=O)NC[C@H](O)c1ccccc1)[C@]1(C(=O)Nc3ccc(C#CC4(O)CCCCCC4)cc31)[C@H]2c1ccccc1OCCO -0.34
CC(C)C(=C=CC[C@H](O)c1ccccc1OCCO)CCO -0.393
COC(=O)c1c2oc(c1C(=O)OC)C(=O)N[C@H](Cc1ccccc1)Cn1nncc1C1(CCCCC1)NC(=O)N[C@H](CO)CC2 0.152
